HEK293 viab = reduces viability of HEK-293 SNCA reporter cells | HEK-293-SNCA-luc viability, GF-AFC fluorescence, 24 h | AID 1671193 | Potency, µM (top dose mostly 57.1 µM), for the others: at the highest dose activity change, negative = cytotoxicity, hits mostly cytotoxic | 150,000 compounds, 0.12% hits;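 further: potency means the concentration at half of the fitted maximal effect; 0% = DMSO-treated cells and -100% = medium-only wells without cells; nearly all actives have a fitted effect of over 30% in size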
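Cytotoxicity counterscreen: after 24 h compound treatment of genome-edited SNCA-luciferase HEK-293 cells, live-cell protease substrate GF-AFC read by fluorescence after 30 min; activity scaled between DMSO (0%) and medium-only (-100%), curves Hill-fitted.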
SNCA expr inhib = SNCA gene expression inhibition; HEK-293 SNCA-luciferase knock-in, luminescence, 24 h; Potency, µM (titrated, usually from 57.2 µM), for the others: at the top dose activity change, negative = inhibition, hits mostly inhibitors; 140,000 compounds, 0.17% hits;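 further: potency means the concentration at half of the fitted maximal effect; plate controls were DMSO cells for no effect and cell-free wells for full effect; nearly all actives have a fitted effect of over 45% in size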
IP6K1 inhibitor = IP6K1 kinase inhibition. IP6K1 kinase, ADP-Glo luminescence, 2 h; active compounds read low. Q92551. AID 1645851. activity change, % (series mostly up to about 58 µM). 140,000 compounds, 0.81% hits; in the data active means activity change below about -25%
Target sequence (Q92551 whole entry, looked up): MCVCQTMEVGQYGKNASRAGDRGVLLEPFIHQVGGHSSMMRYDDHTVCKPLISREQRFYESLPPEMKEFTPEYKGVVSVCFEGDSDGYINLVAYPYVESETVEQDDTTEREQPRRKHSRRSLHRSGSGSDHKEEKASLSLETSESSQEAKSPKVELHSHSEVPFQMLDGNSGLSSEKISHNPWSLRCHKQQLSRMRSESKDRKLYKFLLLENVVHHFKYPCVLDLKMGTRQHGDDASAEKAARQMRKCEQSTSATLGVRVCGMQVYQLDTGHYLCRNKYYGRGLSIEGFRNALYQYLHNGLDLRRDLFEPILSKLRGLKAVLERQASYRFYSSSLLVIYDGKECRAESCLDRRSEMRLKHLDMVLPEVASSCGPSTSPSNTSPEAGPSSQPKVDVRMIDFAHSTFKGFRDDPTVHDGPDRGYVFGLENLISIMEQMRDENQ
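ADP-Glo luminescence measures ADP made by human IP6K1 during a 2 h RT reaction with ATP/IP6 (mix at 1.3 mM/130 uM); top library doses 57.5 and 19.1 uM final.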
GPT2 inhibitor = GPT2 alanine aminotransferase inhibition; Q8TD30; Recombinant GPT2, coupled pyruvate oxidase/HRP Amplex Red fluorescence; Potency, µM (top dose mostly 57.7 µM), without a hit: top-dose activity change, negative = inhibition, usual class: inhibitors; 100,000 compounds, 0.25% hits; further: potency means the concentration at half of the fitted maximal effect; nearly all actives have a fitted effect of over 60% in size
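Recombinant GPT2 (10ng/uL) with 250uM a-KG and 2mM L-alanine, 30 min at room temperature, in HEPES pH 7.5 buffer. Pyruvate detected by pyruvate oxidase/HRP/Amplex Red fluorescence after 30 min in the dark; AOA (50uM) as positive control.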
IP6K1 inh cnf = human IP6K1 inhibition, confirmatory; recombinant IP6K1 kinase, ADP-Glo luminescence, 2 h; Potency, µM (titrated, usually from 49 µM), for inactives: top-dose activity change, negative = inhibition, actives largely listed as inhibitors; shares compounds with IP6K1 inhibitor; AID 1645852; 1,200 compounds, 13% hits; further: potency means the concentration at half of the fitted maximal effect; nearly all actives have a fitted effect of over 65% in size
* = called active by the depositor; i = inactive; ? = inconclusive; . = no result shown; ! = not confirmed by another sample; [ ] = dose if it differs, or a comment. Shown are actives, neighbours in structure and some others; about 1% of the full set was active somewhere. Unless noted, the call rests on the fitted dose curve; in most records, active means well fitted curve in the direction sought with a large enough effect; inconclusive means small, poorly fitted or top-dose-only effect, or another doubt; inactive means no such curve, though single readings can be large; an effect the other way counts as inactive or inconclusive. Unless noted, on the % scale 0 is the no-effect control and ±100 the full control effect.

SMILES | HEK293 viab | SNCA expr inhib | IP6K1 inhibitor | GPT2 inhibitor | IP6K1 inh cnf
O=C(Nc1ccc(C(=O)N2CCN(c3ccc(F)cc3)CC2)cc1)c1nsc2ccccc12 | 1% | 176% | 8 | . | .
COc1ccc(CN(C)Cc2ccoc2)cc1OCC(O)CN1CCCCC1 (configuration not stated) | -27% | -8% | -38* | i[11.5 µM] | -11%
CC1CN(C(=O)CCC(=O)NCc2ccccc2)c2cc(Cl)ccc2O1 (configuration not stated) | 8% | -6% | -5 | . | .
Cn1ncc2c(C(=O)NCCc3cccc(F)c3)cc(-c3ccccc3C(F)(F)F)nc21 | . | . | 3 | . | .
C[C@@H]1CN(C(=O)c2cnc3c(O)cccn3c2=O)CC[C@@]1(O)C1CCC1 | 17% | 18% | -28* | ? | -11%
Brc1c(Br)c(Br)c2n[nH]nc2c1Br | 12% | 2% | . | -9% | 0.73µM*
Cc1ccc(NC(=O)C(NS(=O)(=O)c2ccc3c(c2)CCC(=O)N3)c2ccccc2)cc1C (configuration not stated) | -4% | 65% | -32* | . | -4%
Cc1ccc(-c2ncc(C(=O)Nc3cccc(Br)c3)c(-c3ccncc3)n2)cc1 | -25% | -29% | 21 | ? | .
Cc1ccc(-c2nnn3c2nc(N2CCC(C)CC2)c2ccccc23)cc1 | -15% | 83% | -29* | . | -9%
COc1ccc(CC(=O)N2CCCN(c3ccc4nnc(-c5ccccc5)n4n3)CC2)cc1 | . | . | 10 | . | .
Nc1ccc(N=Nc2ccccc2)c(N)n1 | 13%[23.9 µM] | 143%[25.6 µM] | -37* | 3% | ?
Nc1nc2c(s1)C(c1cccc(F)c1)CC(=O)N2 (configuration not stated) | 0% | 68% | -31* | ? | ?
COc1ccccc1-c1cc(C(=O)NCc2cccnc2)c2c(c1)N(C)CCO2 | -8%[87.6 µM] | -2%[87.6 µM] | -10 | -8%[88.5 µM] | .
COc1cccc(-c2c(C(=O)NCc3ccc(Cl)cc3)nc3sccn23)c1 | -16% | -4% | -13 | i | .
Cn1nc(-c2ccccc2F)c2cc(C(=O)NCc3ccc(Cl)cc3)sc21 | ? | ? | -39* | . | ?
O=C1C(c2c(O)[nH]c3ccccc23)=Nc2ccccc21 | -11%[23.9 µM] | -23% | -16 | -9%[27.3 µM] | .
COc1ccc(NC(=O)c2cc(-c3ccc[nH]3)n[nH]2)cc1 | -7% | 20% | 6 | 4% | .
Cc1ccc(CNC(=O)c2ccc3c(c2)NC(=O)C(CS(=O)(=O)Cc2cccc(F)c2)N3)cc1 (configuration not stated) | -9% | -15% | -35* | . | -3%
O=C(c1ccccc1)N1Cc2[nH]cnc2C[C@H]1c1nc(-c2ccc(Cl)cc2)no1 | -19%[87.6 µM] | ? | -39* | i | ?
Fc1cccc(CNc2nc(-c3ccccc3C(F)(F)F)nc3ccccc23)c1 | . | . | . | . | -8%
CCOCCCNC(=O)CNC(=O)c1cccc(-c2cc(F)ccc2OC)c1 | . | . | -14 | . | .
COc1ccccc1Nc1ccnc(N2CCCC(C(=O)NCc3ccc(F)c(F)c3)C2)n1 (configuration not stated) | -19%[12.5 µM] | -18% | 11 | 1% | .
COc1ccc(-c2c(-c3cc(C(=O)O)ccn3)ncn2C)cc1 | -20% | . | -35* | -26% | ?
Cn1nnnc1Sc1ncnc2scc(-c3ccc(Br)cc3)c12 | . | . | . | . | -9%
O=C(NCc1cccs1)c1ccc2nnc(Cc3ccco3)n2c1 | -4%[87.6 µM] | 24%[87.6 µM] | -32*! | i | ?
SMILES | HEK293 viab | SNCA expr inhib | IP6K1 inhibitor | GPT2 inhibitor | IP6K1 inh cnf
COc1ccccc1-c1ccc(CN2CCCCC2C(=O)NC2CCCC2)cc1 (configuration not stated) | . | . | 4 | . | .
COc1cccc(-c2cccc(CN3CCCC3C(=O)N3CCCC(C)C3)c2)c1 (configuration not stated) | . | . | 23 | . | .
Cc1cccc(N(C)C(=O)Cn2c(N3CCc4ccccc4C3)nc(C)cc2=O)c1 | 11µM* | ? | 18 | -3% | .
COc1ccccc1-c1cc(C(=O)Nc2cccc(C(F)(F)F)c2)c2cnn(C)c2n1 | . | . | 1 | . | .
Cc1cccc(Cn2c(=O)n(CCCCC(=O)NCc3ccc4c(c3)OCO4)c(=O)c3ccccc32)c1 | 1% | -30% | 2 | . | .
COc1ccccc1CNC(=O)c1ccc2c(c1)nc(C)n2-c1cccc(C)c1 | -22% | 1% | -26* | . | -15%
Cc1nc2c(s1)C[C@]1(C)CCC([C@H](C)C(=O)N3CCOCC3)[C@H](O)[C@H]1[C@@H]2C (some centres not stated) | 3%[87.6 µM] | 37%[87.6 µM] | -10 | -4%[88.5 µM] | .
COc1cccc(NC(=O)Nc2cccc(-c3ccc(N4CCOCC4)nn3)c2)c1 | ? | -55% | -21 | 5% | .
CC(C)c1noc(CC2CCN(C(=O)Cc3ccc(F)cc3)CC2)n1 | -15% | 18% | -26* | i | -18%
COc1ccccc1Nc1ccnc(N2CCN(C(=O)Cc3cccc(Cl)c3)CC2)n1 | ? | ? | -9 | 3% | .
Cc1ccccc1N1CCN(C2CCCN(C/C=C/c3ccc(F)cc3)C2)CC1 (configuration not stated) | 2% | 4% | -27* | -7% | 21%
O=C(Nc1ccc2cn[nH]c2c1)c1ccc2c(c1)OCCN(c1ccccc1)C2 | ? | 8%[87.6 µM] | 6 | -9%[88.5 µM] | .
O=C1CC2(CCN(C(=O)C3CCN(C(=O)Cc4cccc(Cl)c4)CC3)CC2)Oc2ccccc2N1 | -9% | -26% | 2 | i | .
O=C(Oc1ccccc1F)c1nc(SCc2ccccc2F)ncc1Cl | 9% | 6% | -33* | . | -19%
O=C(NCCNC(=O)c1cccnc1)c1ccc(-c2cccc(C(F)(F)F)c2)cc1 | . | . | -2 | . | .
CCc1ccccc1NC(=O)CN1C(=O)CCSc2ccc(S(=O)(=O)N3CCCC3)cc21 | -3% | -6% | -31* | . | -16%
Cc1cccc(-c2cnc3[nH]cc(CC(N)=O)c3c2)c1 | 3%[87.6 µM] | 3%[87.6 µM] | -32* | i | ?
Cc1cccc(CN2CCNc3cc(-c4ccnc(C)c4)ncc3C2)c1 | ? | 0%[87.6 µM] | -29* | 5%[88.5 µM] | -17%
Cc1ccc(CSc2oc(-c3ccco3)nc2S(=O)(=O)c2ccc(Br)cc2)cc1 | ? | -23% | -32* | . | -5%
O=C(NCc1cccs1)c1ccc2c(c1)sc1nc(-c3ccccc3)cn12 | -16% | 143% | -25* | . | ?
COc1ccc(CNC(=O)CSc2ncc3c(n2)-c2cc(Cl)ccc2N(Cc2ccccc2)S3(=O)=O)cc1OC | 1% | -7% | -8 | . | .
COc1ccc(N2C(=O)CSC23C(=O)N(C)c2ccccc23)cc1Cl (configuration not stated) | -1% | -14% | -26* | . | -18%
O=C(NC1CCCCC1)c1nc2sccn2c1-c1ccc(C(F)(F)F)cc1 | -10% | -2% | 13 | -9% | .

Source: PubChem (National Center for Advancing Translational Sciences (NCATS))
